Shown is part of a subset that was picked to be rich in the strongest signals.
Assays:
Assay in all cases: glycan array binding signal (z-score within array); higher = stronger binding
Settings in all cases: glycan notation: IUPAC condensed, linker removed
[1] = target: GlcA(b1-6)Gal
Outline: (§1)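 Negative Z-scores can be read as non-binding. The Z-score is calculated within each array and then averaged across arrays of one protein sequence at different concentrations or buffers and across linkers. Arrays, 3228 in all, were curated from the Consortium for Functional Glycomics database and kept only where the protein sequence was available.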

[2] = target: GlcNAc(a1-4)Gal(b1-4)GalNAc
Outline: as §1

[3] = target: GlcNAc(a1-4)Gal(b1-4)GlcNAc
Outline: as §1

[4] = target: GlcNAc(b1-3)Gal(b1-4)GlcNAc(b1-2)[GlcNAc(b1-3)Gal(b1-4)GlcNAc(b1-6)]Man(a1-6)[GlcNAc(b1-3)Gal(b1-4)GlcNAc(b1-2)Man(a1-3)]Man(b1-4)GlcNAc(b1-4)GlcNAc
Outline: as §1

[5] = target: GlcNAc(b1-3)Gal(b1-4)GlcNAc(b1-3)Gal(b1-4)GlcNAc(b1-3)Gal(b1-4)GlcNAc(b1-2)[GlcNAc(b1-3)Gal(b1-4)GlcNAc(b1-3)Gal(b1-4)GlcNAc(b1-3)Gal(b1-4)GlcNAc(b1-6)]Man(a1-6)[GlcNAc(b1-3)Gal(b1-4)GlcNAc(b1-3)Gal(b1-4)GlcNAc(b1-3)Gal(b1-4)GlcNAc(b1-2)Man(a1-3)]Man(b1-4)GlcNAc(b1-4)[Fuc(a1-6)]GlcNAc
Outline: as §1

[6] = target: GlcNAc(b1-3)Gal(b1-4)GlcNAc(b1-3)Gal(b1-4)GlcNAc(b1-3)Gal(b1-4)GlcNAc(b1-3)Gal(b1-4)GlcNAc(b1-2)Man(a1-3)[GlcNAc(b1-3)Gal(b1-4)GlcNAc(b1-3)Gal(b1-4)GlcNAc(b1-3)Gal(b1-4)GlcNAc(b1-3)Gal(b1-4)GlcNAc(b1-2)Man(a1-6)]Man(b1-4)GlcNAc(b1-4)GlcNAc
Outline: as §1

[7] = target: GlcNAc(b1-3)Gal(b1-4)GlcNAc(b1-6)[Gal(b1-3)]GalNAc
Outline: as §1

[8] = target: GlcNAc(b1-3)Gal(b1-4)GlcNAc(b1-6)[GlcNAc(b1-3)Gal(b1-3)]GalNAc
Outline: as §1

[9] = target: GlcNAc(b1-3)[GlcNAc(b1-6)]Gal(b1-4)GlcNAc
Outline: as §1

[10] = target: Kdn(a2-3)Gal(b1-3)GlcNAc
Outline: as §1

[11] = target: Man(a1-2)Man(a1-2)Man(a1-3)Man
Outline: as §1

[12] = target: Man(a1-2)Man(a1-3)Man
Outline: as §1

[13] = target: Man(a1-3)[Man(a1-6)]Man(b1-4)GlcNAc(b1-4)GlcNAc
Outline: as §1

[14] = target: Man(a1-6)Man
Outline: as §1

[15] = target: Neu5Ac(a2-3)Gal(b1-4)GlcNAc(b1-2)Man(a1-3)[Neu5Ac(a2-6)Gal(b1-4)GlcNAc(b1-2)Man(a1-6)]Man(b1-4)GlcNAc(b1-4)GlcNAc
Outline: as §1

[16] = target: Neu5Ac(a2-3)Gal(b1-4)GlcNAc(b1-2)[Neu5Ac(a2-3)Gal(b1-4)GlcNAc(b1-6)]Man(a1-6)[Neu5Ac(a2-3)Gal(b1-4)GlcNAc(b1-2)Man(a1-3)][GlcNAc(b1-4)]Man(b1-4)GlcNAc(b1-4)GlcNAc
Outline: as §1

[17] = target: Neu5Ac(a2-3)Gal(b1-4)GlcNAc(b1-3)Gal(b1-4)GlcNAc(b1-3)Gal(b1-4)GlcNAc(b1-2)Man(a1-3)[Neu5Ac(a2-3)Gal(b1-4)GlcNAc(b1-3)Gal(b1-4)GlcNAc(b1-3)Gal(b1-4)GlcNAc(b1-2)Man(a1-6)]GalNAc
Outline: as §1

[18] = target: Neu5Ac(a2-3)Gal(b1-4)GlcNAc(b1-3)Gal(b1-4)GlcNAc(b1-6)[Gal(b1-3)]GalNAc
Outline: as §1

[19] = target: Neu5Ac(a2-3)Gal(b1-4)[Fuc(a1-3)]GlcNAc(b1-3)Gal
Outline: as §1

[20] = target: Neu5Ac(a2-3)Gal(b1-4)[Fuc(a1-3)]GlcNAc(b1-3)GalNAc
Outline: as §1

[21] = target: Neu5Ac(a2-6)Gal(b1-3)GlcNAc(b1-3)[Gal(b1-4)GlcNAc(b1-6)]Gal(b1-4)Glc
Outline: as §1

[22] = target: Neu5Ac(a2-6)Gal(b1-4)Glc
Outline: as §1

[23] = target: Neu5Ac(a2-6)Gal(b1-4)GlcNAc(b1-2)Man(a1-3)[Neu5Ac(a2-6)Gal(b1-4)GlcNAc(b1-2)Man(a1-6)]Man(b1-4)GlcNAc(b1-4)GlcNAc
Outline: as §1

[24] = target: Neu5Ac(a2-6)Gal(b1-4)GlcNAc(b1-3)Gal(b1-4)GlcNAc(b1-3)Gal(b1-4)GlcNAc(b1-2)Man(a1-3)[Neu5Ac(a2-6)Gal(b1-4)GlcNAc(b1-3)Gal(b1-4)GlcNAc(b1-3)Gal(b1-4)GlcNAc(b1-2)Man(a1-6)]GalNAc
Outline: as §1

[25] = target: Neu5Ac(a2-6)GalNAc
Outline: as §1

[26] = target: Neu5Ac(a2-6)GalNAc(b1-4)GlcNAc
Outline: as §1

[27] = target: Neu5Ac(a2-8)Neu5Gc(a2-3)Gal(b1-4)GlcNAc
Outline: as §1

[28] = target: Neu5Ac9Ac(a2-6)Gal(b1-4)GlcNAc
Outline: as §1

B1: PX14343G-pdi-535-24-535 (Parabacteroides distasonis) (protein)
chain: LDTVPKDQLAPSTTWQTEADAKGFIVGCYKDLLDGNTLLYLDCGSDIGYNNFPWEGFRPWGDGSLSSSNPGQILYDYKSIRKANTFLENVDKVTFSSDAVKANYVAQAKAIRAYKYFLMNWWYGGVPIISSYSSADEAKVERNTEQEVRDYIAKDLDEALAGIAEAPEARGYIAKGAVLAIKMREALYYGDWQKAKDAAKAIIDLKQYELDPDYTNLFKVSGVDSKEIILADQNIETLDGLGTIGQMYNNVDQGWSSIVPTQNLVDMYEMSDGLTKEESKTYDAKHPFANRDPRMAMTILYPGRDWRGDVLNTLDEKLQDGTVNKNFPTYTDNASKSALTWAKYLDPMDQYGDVWSSGACPIVFRYAEVLLTYAEAANELSGPSDEIYGYLNQIRQRVGMGEVDKAKYGTKDKLRELIRRERTVELAGEGLRRADIVRWQEDGKMLAEKVMNGDLLRVTGTINYGESEPTKRAEITGTAVIETRQFSSRNRYLPIPQTSMDKNPNLKQNPGY
[1]
  glycan array binding signal (z-score): -0.046
[2]
  glycan array binding signal (z-score): -1.02
[3]
  glycan array binding signal (z-score): 2.04
[4]
  glycan array binding signal (z-score): 2.37
[5]
  glycan array binding signal (z-score): 0.865
[6]
  glycan array binding signal (z-score): 0.208
[7]
  glycan array binding signal (z-score): -1.23
[8]
  glycan array binding signal (z-score): 0.869
[9]
  glycan array binding signal (z-score): 1
[10]
  glycan array binding signal (z-score): 0.143
[11]
  glycan array binding signal (z-score): 0.086
[12]
  glycan array binding signal (z-score): -0.387
[13]
  glycan array binding signal (z-score): -0.762
[14]
  glycan array binding signal (z-score): 2.08
[15]
  glycan array binding signal (z-score): -0.159
[16]
  glycan array binding signal (z-score): -0.038
[17]
  glycan array binding signal (z-score): 2
[18]
  glycan array binding signal (z-score): 1.55
[19]
  glycan array binding signal (z-score): -0.539
[20]
  glycan array binding signal (z-score): 0.588
[21]
  glycan array binding signal (z-score): -0.502
[22]
  glycan array binding signal (z-score): -0.218
[23]
  glycan array binding signal (z-score): -0.872
[24]
  glycan array binding signal (z-score): 1.49
[25]
  glycan array binding signal (z-score): -0.874
[26]
  glycan array binding signal (z-score): -0.103
[27]
  glycan array binding signal (z-score): 16.3
[28]
  glycan array binding signal (z-score): 0.187
